Consider 31 sequences from PMC5700166.

Changes are numbered by the printed parent chain.

Common to all, as to assay: protein-binding microarray (PBM); PBM: ~300 nM protein, 6 mM HEPES pH 7.8, 80 mM KCl, 0.5 mM EDTA, 0.5 mM EGTA, 6% glycerol, 35 ng/ul poly-dIdC, 1% milk, 1 h, room temperature; Ap Aiptasia and Nv Nematostella (sea anemones) / Co Capsaspora / Aq Amphimedon (sponge) / Dm Drosophila / Hu human; RHD is the Rel homology domain; high values mean tight binding
Common to all, as to conditions: dsDNA, one strand shown

For assay [1], the target named is T1, GST-Ap-NF-kB RHD (Exaiptasia pallida (Aiptasia), UniProt A0A913YAJ5 2-422).
T1 sequence: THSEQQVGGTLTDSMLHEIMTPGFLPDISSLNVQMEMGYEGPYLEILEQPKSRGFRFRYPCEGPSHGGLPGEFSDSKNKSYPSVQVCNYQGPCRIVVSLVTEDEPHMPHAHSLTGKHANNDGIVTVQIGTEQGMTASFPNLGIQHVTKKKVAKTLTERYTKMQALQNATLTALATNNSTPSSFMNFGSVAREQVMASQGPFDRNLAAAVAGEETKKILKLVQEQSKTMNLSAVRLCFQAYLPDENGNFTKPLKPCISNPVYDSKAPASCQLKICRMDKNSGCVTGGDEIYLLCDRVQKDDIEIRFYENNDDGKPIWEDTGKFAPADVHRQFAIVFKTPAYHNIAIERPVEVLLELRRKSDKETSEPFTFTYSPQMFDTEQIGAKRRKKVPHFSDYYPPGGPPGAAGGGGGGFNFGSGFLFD

The target in assay [2] is T2, GST-Co-NF-kB (Capsaspora owczarzaki, UniProt F1ARL5 200-546).
T2 sequence: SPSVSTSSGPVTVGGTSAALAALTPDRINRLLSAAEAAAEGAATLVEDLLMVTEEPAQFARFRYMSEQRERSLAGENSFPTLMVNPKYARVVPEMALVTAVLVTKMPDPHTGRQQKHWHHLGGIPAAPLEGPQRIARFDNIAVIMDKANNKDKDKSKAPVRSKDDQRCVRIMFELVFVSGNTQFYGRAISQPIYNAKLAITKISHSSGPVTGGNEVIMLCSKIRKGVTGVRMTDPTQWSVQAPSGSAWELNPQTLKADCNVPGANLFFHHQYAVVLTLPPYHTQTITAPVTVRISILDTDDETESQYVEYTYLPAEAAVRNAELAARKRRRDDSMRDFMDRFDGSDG

The target of assay [3] is GST-Hu-p50 (Homo sapiens, UniProt P19838 7-356).
Assay [4] deals with T3, GST-Dm-Relish (Drosophila melanogaster, UniProt Q94527 99-473).
T3 sequence: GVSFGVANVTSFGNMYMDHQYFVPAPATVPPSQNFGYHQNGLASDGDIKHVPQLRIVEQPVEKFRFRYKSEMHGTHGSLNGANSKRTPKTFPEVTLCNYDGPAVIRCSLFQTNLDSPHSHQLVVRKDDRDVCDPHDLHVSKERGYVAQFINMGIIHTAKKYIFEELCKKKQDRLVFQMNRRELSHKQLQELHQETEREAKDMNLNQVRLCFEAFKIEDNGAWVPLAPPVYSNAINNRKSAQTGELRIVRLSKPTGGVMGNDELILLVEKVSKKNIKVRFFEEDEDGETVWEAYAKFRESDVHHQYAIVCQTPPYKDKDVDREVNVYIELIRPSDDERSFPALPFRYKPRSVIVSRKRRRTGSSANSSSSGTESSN

In assay [5] the target is T4, GST-Nv-NF-kB (Cys allele) (Nematostella vectensis, UniProt E5G601 2-411).
T4 sequence: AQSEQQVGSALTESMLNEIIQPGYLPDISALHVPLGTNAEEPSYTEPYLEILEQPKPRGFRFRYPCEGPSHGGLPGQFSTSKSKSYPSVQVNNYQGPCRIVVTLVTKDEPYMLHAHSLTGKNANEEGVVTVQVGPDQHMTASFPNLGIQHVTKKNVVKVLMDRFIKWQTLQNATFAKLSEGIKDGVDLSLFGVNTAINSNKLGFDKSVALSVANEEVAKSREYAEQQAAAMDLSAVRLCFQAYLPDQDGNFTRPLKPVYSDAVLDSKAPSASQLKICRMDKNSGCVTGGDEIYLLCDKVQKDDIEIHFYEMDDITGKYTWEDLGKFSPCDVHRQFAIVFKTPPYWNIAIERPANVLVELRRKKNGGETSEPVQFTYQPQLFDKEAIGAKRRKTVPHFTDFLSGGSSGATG

Assay [6] addresses T5, GST-Nv-NF-kB (Ser allele) (Nematostella vectensis, UniProt A7UNT2 2-411).
T5 sequence: T4 sequence with Q21R, C66S, S207N, E215Q, V217A, E225K, A268E, D399E

The target of assay [7] is T6, GST-Aq-NF-kB (Amphimedon queenslandica, UniProt A9Y5G7 2-389).
T6 sequence: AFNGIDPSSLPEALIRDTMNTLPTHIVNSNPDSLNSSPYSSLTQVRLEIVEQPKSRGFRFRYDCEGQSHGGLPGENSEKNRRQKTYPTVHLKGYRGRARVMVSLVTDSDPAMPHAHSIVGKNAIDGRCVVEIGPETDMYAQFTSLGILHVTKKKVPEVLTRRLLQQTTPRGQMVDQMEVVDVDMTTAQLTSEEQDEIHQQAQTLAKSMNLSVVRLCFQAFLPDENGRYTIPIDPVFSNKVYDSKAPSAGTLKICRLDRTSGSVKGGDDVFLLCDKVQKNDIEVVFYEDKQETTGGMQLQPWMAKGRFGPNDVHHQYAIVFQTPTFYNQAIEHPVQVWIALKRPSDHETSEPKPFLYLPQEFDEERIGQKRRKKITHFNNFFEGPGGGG

Sequence of GST-Hu-p50 (P19838 7-356): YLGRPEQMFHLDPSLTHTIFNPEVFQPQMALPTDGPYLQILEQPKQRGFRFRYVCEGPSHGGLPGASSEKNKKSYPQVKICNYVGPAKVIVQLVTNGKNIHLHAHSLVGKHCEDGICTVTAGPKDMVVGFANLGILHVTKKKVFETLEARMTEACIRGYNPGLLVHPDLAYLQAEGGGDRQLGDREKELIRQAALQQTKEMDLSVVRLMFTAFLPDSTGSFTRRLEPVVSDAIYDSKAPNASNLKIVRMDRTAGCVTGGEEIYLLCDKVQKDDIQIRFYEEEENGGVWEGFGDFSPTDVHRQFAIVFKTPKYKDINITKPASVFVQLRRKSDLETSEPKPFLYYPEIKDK

“CCGATTAACATCACCCCGCATGCTGATGTTAATCGGGTCTTGATTCGCTTGACGCTGCTG”: the binding signal in assay [1] turned out to be 1.75 z-score; in assay [2] it was 1.97 z-score; in assay [3] it was 1.34 z-score.
As to “CCGATTAACATCACAGCGTGAGGTGATGTTAATCGGGTCTTGATTCGCTTGACGCTGCTG”, the binding signal in assay [4] turned out to be 1.34 z-score; in assay [3], 1.16 z-score.
“CCGATTAACATCACCTTGAACGGTGATGTTAATCGGGTCTTGATTCGCTTGACGCTGCTG”: the binding signal in assay [5] amounted to 1.56 z-score; in assay [6], 1.73 z-score; in assay [4] it was 1.69 z-score; in assay [3] it was 2.74 z-score.
Take “CCGATTAACATCAAAAATTCCGGTGATGTTAATCGGGTCTTGATTCGCTTGACGCTGCTG”: the results for the binding signal in assay [4] and in assay [7] were 2.45 z-score and 2.94 z-score, respectively.
Turning to “CCGATTAACATCACCCCGAACGCTGATGTTAATCGGGTCTTGATTCGCTTGACGCTGCTG”, the binding signal was determined as 1.59 z-score in assay [1] and 2.02 z-score in assay [2].
Consider “CCGATTAACATCAATAGTACCGATGATGTTAATCGGGTCTTGATTCGCTTGACGCTGCTG”, for which the binding signal in assay [1] turned out to be 1.43 z-score; in assay [5] it was 1.03 z-score; in assay [6] it was 3 z-score.
For “CCGATTAACATCACGTGGGGCGTTGATGTTAATCGGGTCTTGATTCGCTTGACGCTGCTG”, the binding signal in assay [5] was determined as 1.36 z-score.
The sequence “CCGATTAACATCAAAGAGGAGTCTGATGTTAATCGGGTCTTGATTCGCTTGACGCTGCTG” came in with a binding signal in assay [5] of 1.23 z-score.
Consider “CCGATTAACATCAGCATTCCCAATGATGTTAATCGGGTCTTGATTCGCTTGACGCTGCTG”, for which the binding signal in assay [5] came to 1.29 z-score; in assay [2], 1.08 z-score.
On to “CCGATTAACATCAAGGGGGGATATGATGTTAATCGGGTCTTGATTCGCTTGACGCTGCTG”, for which the binding signal in assay [1] was 5.79 z-score; in assay [5], 4.88 z-score; in assay [2] it was 6.15 z-score; in assay [4], 4.29 z-score.
In assay [2], “CCGATTAACATCATCGCGGGTAGTGATGTTAATCGGGTCTTGATTCGCTTGACGCTGCTG” showed a binding signal of 1.37 z-score.
With “CCGATTAACATCAGATACCAGGGTGATGTTAATCGGGTCTTGATTCGCTTGACGCTGCTG”, the binding signal in assay [2] worked out at 1.09 z-score.
Regarding “CCGATTAACATCAGTAGGTGAAGTGATGTTAATCGGGTCTTGATTCGCTTGACGCTGCTG”, the binding signal in assay [2] was 1.02 z-score.
With “CCGATTAACATCAGTACCTCGTATGATGTTAATCGGGTCTTGATTCGCTTGACGCTGCTG”, the binding signal in assay [6] came to 1.04 z-score.
On to “CCGATTAACATCACTACCCCGGATGATGTTAATCGGGTCTTGATTCGCTTGACGCTGCTG”, for which the results for the binding signal in assay [1] and in assay [2] were 1.88 z-score and 3.19 z-score, respectively.
“CCGATTAACATCAACCCCAGCTCTGATGTTAATCGGGTCTTGATTCGCTTGACGCTGCTG”: the binding signal amounted to 1.01 z-score in assay [1], 1.21 z-score in assay [5], 1.8 z-score in assay [2] and 1.14 z-score in assay [4].
Consider “CCGATTAACATCAAGATTAGGGATGATGTTAATCGGGTCTTGATTCGCTTGACGCTGCTG”, for which the binding signal in assay [1] amounted to 1.31 z-score.
In the case of “CCGATTAACATCACTGGGAGGGCTGATGTTAATCGGGTCTTGATTCGCTTGACGCTGCTG”, the binding signal came to 1.08 z-score in assay [1] and 1.47 z-score in assay [2].
Consider “CCGATTAACATCACACTGTTCAGTGATGTTAATCGGGTCTTGATTCGCTTGACGCTGCTG”, for which the binding signal in assay [6] worked out at 1.06 z-score.
As to “CCGATTAACATCAAGTACCAGGGTGATGTTAATCGGGTCTTGATTCGCTTGACGCTGCTG”, the binding signal in assay [1] was 1.05 z-score.
Turning to “CCGATTAACATCACCCCCCCCCATGATGTTAATCGGGTCTTGATTCGCTTGACGCTGCTG”, the binding signal in assay [1] stood at 4.92 z-score; in assay [6], 3.7 z-score; in assay [2], 7.08 z-score; in assay [4] it was 5.37 z-score.
Regarding “CCGATTAACATCAAGGGGGGGGATGATGTTAATCGGGTCTTGATTCGCTTGACGCTGCTG”, the binding signal in assay [1] stood at 7.71 z-score; in assay [2], 7.64 z-score; in assay [4], 5.31 z-score.
In the case of “CCGATTAACATCAATTTGGGAAATGATGTTAATCGGGTCTTGATTCGCTTGACGCTGCTG”, the binding signal in assay [5] is 2.58 z-score; in assay [2], 1.92 z-score.
Sequence “CCGATTAACATCAGGTAATATATTGATGTTAATCGGGTCTTGATTCGCTTGACGCTGCTG” yielded a binding signal in assay [6] of 2.14 z-score.
“CCGATTAACATCAAGGGGGGGGGTGATGTTAATCGGGTCTTGATTCGCTTGACGCTGCTG”: the binding signal in assay [1] was determined as 5.14 z-score; in assay [2] it was 7.25 z-score; in assay [4], 5.34 z-score.
In the case of “CCGATTAACATCAGCTTGGGAAATGATGTTAATCGGGTCTTGATTCGCTTGACGCTGCTG”, the values for the binding signal in assay [5] and in assay [2] were 1.84 z-score and 2.33 z-score, respectively.
Take “CCGATTAACATCACTAGGCGGGATGATGTTAATCGGGTCTTGATTCGCTTGACGCTGCTG”: the binding signal in assay [1] was 1.56 z-score; in assay [2], 1.92 z-score.
Take “CCGATTAACATCAGTGGTACTTGTGATGTTAATCGGGTCTTGATTCGCTTGACGCTGCTG”: the binding signal in assay [6] came to 1.44 z-score; in assay [4], 1.25 z-score.
For the sequence “CCGATTAACATCACTAGGTAGTCTGATGTTAATCGGGTCTTGATTCGCTTGACGCTGCTG”, the binding signal in assay [6] came to 1.04 z-score.
As for “CCGATTAACATCATGGGGTGTGCTGATGTTAATCGGGTCTTGATTCGCTTGACGCTGCTG”, the binding signal in assay [1] was 1.12 z-score; in assay [2] it was 1.28 z-score.
The sequence “CCGATTAACATCACCCACCGATTTGATGTTAATCGGGTCTTGATTCGCTTGACGCTGCTG” gave a binding signal in assay [1] of 1.07 z-score.
